In the supplement of paper PMC6522484:
± gives the standard deviation of the averaged measurements.

Assays:
DLD1 [1] = test: cell viability (CellTiter-Glo) relative to plate median (fraction of plate median); higher = more viable cells; conditions: 10 µM, treatment time 24 h
How it was run: (§1)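 Values are the mean of two independent replicates of luminescence normalised to the plate median with webcellHTS2, using the additive method without log transformation. They come from colorectal cancer cell lines stably transduced with lentiviral TCF/Wnt firefly luciferase reporters (7TFP or TCF4/Wnt), seeded in 384-well plates. After 24 h the cells got kinase inhibitor library compounds at a final 10 µM for 24 h, and parallel plates were read for firefly luciferase or CellTiterGlo on a Tecan F500.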

HCT116 [2] = test: as above; conditions: 10 µM; treatment time 24 h; reporter: TCF4/Wnt
How it was run: as §1

SW480 [3] = test: as above; conditions: 10 µM; treatment time 24 h; reporter: 7TFP
How it was run: as §1

DLD1 [4] = test: TCF/Wnt firefly luciferase reporter signal relative to plate median (fraction of plate median); higher = higher Wnt reporter signal; conditions: 10 µM, treatment time 24 h
How it was run: as §1

HCT116 [5] = test: as above; conditions: 10 µM; treatment time 24 h; reporter: TCF4/Wnt
How it was run: as §1

SW480 [6] = test: as above; conditions: 10 µM; treatment time 24 h; reporter: 7TFP
How it was run: as §1

| SMILES | cell viability (DLD1 [1]; reporter: 7TFP) | cell viability (DLD1 [1]; reporter: TCF4/Wnt) | cell viability (HCT116 [2]) | cell viability (SW480 [3]) | TCF/Wnt firefly luciferase reporter signal (DLD1 [4]; reporter: 7TFP) | TCF/Wnt firefly luciferase reporter signal (DLD1 [4]; reporter: TCF4/Wnt) | TCF/Wnt firefly luciferase reporter signal (HCT116 [5]) | TCF/Wnt firefly luciferase reporter signal (SW480 [6]) |
| --- | --- | --- | --- | --- | --- | --- | --- | --- |
| COc1cc(Nc2ncc(F)c(Nc3ccc4c(n3)N(COP(=O)(O)O)C(=O)C(C)(C)O4)n2)cc(OC)c1OC [R788 (Fostamatinib)] | 0.89 ± 0.13 | 0.959 ± 0.046 | 0.888 ± 0.086 | 0.923 ± 0.037 | 0.781 ± 0.21 | 0.831 ± 0.079 | 2.88 ± 0.22 | 0.879 ± 0.079 |
| O=C(NOCC(O)CO)c1cc(Br)c(F)c(F)c1Nc1ccc(I)cc1F (stereo not given) | 1.17 ± 0.12 | 0.96 ± 0.13 | 0.891 ± 0.047 | 1.19 ± 0.028 | 1.72 ± 0.38 | 1.47 ± 0.16 | 1.95 ± 0.47 | 2.33 ± 0.064 |
| CS(=O)(=O)N1CCN(Cc2cc3nc(-c4cccc5[nH]ncc45)nc(N4CCOCC4)c3s2)CC1 | 0.998 ± 0.19 | 1.03 ± 0.05 | 1.08 ± 0.021 | 1 ± 0.035 | 0.93 ± 0.14 | 0.947 ± 0.16 | 1.16 ± 0.057 | 1.04 ± 0.075 |
| CN1CCN(c2nc(C3=C(c4c[nH]c5ccccc45)C(=O)NC3=O)c3ccccc3n2)CC1 [Sotrastaurin (AEB071)] | 1.08 ± 0.092 | 1.045 ± 0.0071 | 1.03 ± 0.13 | 0.914 ± 0.1 | 1.54 ± 0.05 | 1.52 ± 0.28 | 1.33 ± 0.83 | 0.983 ± 0.63 |
| Cn1cc(-c2ccc3ncc(Cc4ccc5ncccc5c4)n3n2)cn1 | 1.045 ± 0.0071 | 1.06 ± 0.094 | 1.15 ± 0.028 | 0.911 ± 0.032 | 0.931 ± 0.021 | 0.769 ± 0.21 | 0.991 ± 0.61 | 0.587 ± 0.28 |
| Cc1cc2c(F)c(Oc3ncnn4cc(OC[C@@H](C)O)c(C)c34)ccc2[nH]1 | 0.958 ± 0.13 | 1.01 ± 0.028 | 1.16 ± 0.014 | 0.942 ± 0.021 | 0.846 ± 0.22 | 1.05 ± 0.13 | 0.961 ± 0.11 | 0.978 ± 0.031 |
| Cc1nc(Nc2ncc(C(=O)Nc3c(C)cccc3Cl)s2)cc(N2CCN(CCO)CC2)n1 | 0.774 ± 0.11 | 0.898 ± 0.13 | 1.01 ± 0.035 | 1.06 ± 0.071 | 0.54 ± 0.063 | 0.487 ± 0.031 | 0.706 ± 0.078 | 0.615 ± 0.07 |
| CC[C@H](CO)Nc1nc(NCc2ccccc2)c2ncn(C(C)C)c2n1 [Roscovitine (Seliciclib, CYC202)] | 0.852 ± 0.065 | 0.922 ± 0.0099 | 0.923 ± 0.12 | 0.833 ± 0.039 | 1.14 ± 0.35 | 1.46 ± 0.23 | 1.34 ± 0.43 | 1.02 ± 0.028 |
| O=C1Nc2ccccc2/C1=C1/Nc2ccccc2C1=O [Indirubin] | 0.941 ± 0.044 | 0.819 ± 0.025 | 1.09 ± 0.13 | 0.862 ± 0.034 | 1.44 ± 0.057 | 1.2 ± 0.31 | 0.935 ± 0.054 | 1.08 ± 0.042 |
| NC(=O)c1ccc(-c2nc(-c3ccccn3)c(-c3ccc4c(c3)OCO4)[nH]2)cc1 | 0.936 ± 0.16 | 0.968 ± 0.014 | 1.09 ± 0.035 | 0.829 ± 0.037 | 0.99 ± 0.043 | 1.2 ± 0.085 | 1.21 ± 0.085 | 0.944 ± 0.15 |
| COc1ccc(COc2cc3oc(=O)c4cc(C(C)O)ccc4c3cc2OC)cc1 (stereo not given) [Palomid 529] | 1.08 ± 0.028 | 1.09 ± 0.021 | 1.12 ± 0.092 | 0.877 ± 0.044 | 1.1 ± 0.021 | 1.16 ± 0.099 | 1.2 ± 0.37 | 1.07 ± 0.099 |
| CC(C)(C)c1nc(-c2cccc(NS(=O)(=O)c3c(F)cccc3F)c2F)c(-c2ccnc(N)n2)s1 | 1 ± 0.051 | 0.981 ± 0.042 | 1.055 ± 0.0071 | 1.06 ± 0.064 | 1.18 ± 0.071 | 1.05 ± 0.05 | 0.931 ± 0.47 | 1.75 ± 0.014 |
| CN1CCN(c2ccc3nc(-c4c(N)c5c(F)cccc5[nH]c4=O)[nH]c3c2)CC1 [Dovitinib Dilactic acid (TKI258 Dilactic acid)] | 0.857 ± 0.19 | 0.956 ± 0.041 | 0.967 ± 0.13 | 1.17 ± 0.035 | 1.1 ± 0.099 | 1.16 ± 0.16 | 0.784 ± 0.52 | 1.09 ± 0.69 |
| CN(c1ncccc1CNc1nc(Nc2ccc3c(c2)CC(=O)N3)ncc1C(F)(F)F)S(C)(=O)=O | 0.974 ± 0.19 | 1.06 ± 0.071 | 0.698 ± 0.21 | 1.19 ± 0.11 | 0.732 ± 0.28 | 1.66 ± 0.33 | 0.2 ± 0.037 | 0.9115 ± 0.0064 |
| NC(=O)c1ccc(N(C(N)=O)c2c(F)cccc2F)nc1-c1ccc(F)cc1F | 0.966 ± 0.016 | 1.045 ± 0.0071 | 1.13 ± 0.085 | 0.91 ± 0.025 | 0.904 ± 0.019 | 0.756 ± 0.0014 | 0.921 ± 0.071 | 0.752 ± 0.08 |
| OCCn1cc(-c2ccc3c(c2)CC/C3=N\O)c(-c2ccncc2)n1 | 1.05 ± 0.15 | 0.992 ± 0.11 | 0.979 ± 0.059 | 1.145 ± 0.0071 | 1.5 ± 0.53 | 1.45 ± 0.085 | 1.62 ± 0.45 | 1.7 ± 0.092 |
| CN(C[C@@H]1COCCO1)S(=O)(=O)Nc1ccc2ccc3ncc(-c4cnn(C)c4)cc3c(=O)c2c1 | 0.907 ± 0.053 | 0.888 ± 0.044 | 0.926 ± 0.15 | 0.9835 ± 0.0064 | 0.96 ± 0.1 | 1.07 ± 0.035 | 0.972 ± 0.39 | 1.02 ± 0.36 |
| O=c1cc(-c2cccc3c2Sc2ccccc2S3)oc(N2CCOCC2)c1 | 1.02 ± 0.1 | 0.999 ± 0.03 | 1.11 ± 0.035 | 0.875 ± 0.0042 | 1.42 ± 0.13 | 1.18 ± 0.13 | 1.6 ± 0.4 | 1.18 ± 0.13 |
| O=C(c1ccc(/C=C/c2n[nH]c3ccccc23)cc1)N1CCNCC1 | 1.16 ± 0.021 | 1.14 ± 0.071 | 0.944 ± 0.093 | 1.09 ± 0.035 | 1.26 ± 0.6 | 1.46 ± 0.65 | 1.45 ± 0.45 | 1.53 ± 0.2 |
| C[S+]([O-])c1ccc(-c2nc(-c3ccc(F)cc3)c(-c3ccncc3)[nH]2)cc1 (stereo not given) | 0.99 ± 0.099 | 1.02 ± 0.028 | 1.11 ± 0.035 | 0.913 ± 0.0099 | 0.82 ± 0.16 | 0.884 ± 0.22 | 1.26 ± 0.38 | 0.935 ± 0.064 |
